The values below come from PubChem BioAssay (Tox21).

For assay [1], the target named is Cytochrome P450 2D6 (Homo sapiens) (UniProt P10635). Kind of assay: Cytochrome P450 Family 2 Subfamily D Member 6 (CYP2D6) small molecule antagonists: luciferase reporter qHTS assay (AID 1671196). Note: nearly all actives have a fitted effect of over 50% in size. In a few lines:
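Quantitative HTS of Tox21 chemicals against CYP2D6 using a luminescent proluciferin substrate. After NADPH addition, 1 h room-temperature reaction; luminescence recorded 20 min post detection reagent.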
Background: A reporter such as luciferase makes a cellular process visible.

In assay [2] the target is Cytochrome P450 2C9 (Homo sapiens) (UniProt P11712). Kind of assay: Cytochrome P450 Family 2 Subfamily C Member 9 (CYP2C9) small molecule antagonists: luciferase reporter qHTS assay (AID 1671198). Note: nearly all actives have a fitted effect of over 50% in size. In a few lines: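 P450-Glo proluciferin substrate with CYP2C9 enzyme; 10 min RT preincubation, then NADPH regeneration 1 h at 37C; luciferin detection reagent 20 min RT, luminescence in relative luminescence units.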

The target of assay [3] is Voltage-gated inwardly rectifying potassium channel KCNH2 (Homo sapiens) (UniProt Q12809). The experiment in a line: Human Ether-a-go-go-Related Gene (hERG) channel small molecule antagonists: fluorescence cell-based qHTS assay (AID 1671200). Note: nearly all actives have a fitted effect of over 50% in size. In a few lines:
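Measured: Tl+ flux via fluorescence (480/540 nm) in hERG-expressing U2OS cells after 1 h dye loading at room temperature.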
(Block of hERG is tested as a sign of cardiac risk.)

The target of assay [4] is Cytochrome P450 3A4 (Homo sapiens) (UniProt P08684). Kind of assay: Cytochrome P450 Family 3 Subfamily A Member 4 (CYP3A4) small molecule antagonists: luciferase reporter qHTS assay (AID 1671201). Note: nearly all actives have a fitted effect of over 50% in size. In a few lines: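 Setup: enzyme-substrate mix, compound pin transfer, 10 min RT. Reaction: NADPH regeneration solution, 1 h RT. Readout: detection reagent stops turnover, luminescence measured after 20 min, expressed in relative luminescence units.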

Assay [5] has as its target Cytochrome P450 1A2 (Homo sapiens) (UniProt P05177). Kind of assay: Cytochrome P450 Family 1 Subfamily A Member 2 (CYP1A2) small molecule antagonists: luciferase reporter qHTS assay (AID 1671199). Note: nearly all actives have a fitted effect of over 50% in size. In a few lines: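 Quantitative high-throughput format using the P450-Glo CYP1A2 system. Reaction initiated by NADPH regeneration solution, 1 h at room temperature, then stopped with detection reagent; luminescence measured 20 min later.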

The target of assay [6] is Cytochrome P450 2C19 (Homo sapiens) (UniProt P33261). Kind of assay: Cytochrome P450 Family 2 Subfamily C Member 19 (CYP2C19) small molecule antagonists: luciferase reporter qHTS assay (AID 1671197). Note: nearly all actives have a fitted effect of over 65% in size. In a few lines:
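Quantitative high-throughput screen of the Tox21 library using CYP2C19 with proluciferin substrate. Reaction: NADPH regeneration, 37C, 1 h, after 10 min compound preincubation at room temperature. Readout: luminescence.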

Inconclusive results are not listed. A number with no mark means an inactive call. Calls of active or inactive are those of the source. Calls come from the whole dose curve; as a rule, active = well fitted curve in the direction sought with a large enough effect in the repeat runs; inconclusive = weak or mixed curves; inactive = no such curve, though single readings can be large; an effect the other way counts as inactive or inconclusive.
Potency is the fitted concentration of half-maximal effect.

Sequence of Voltage-gated inwardly rectifying potassium channel KCNH2 (Homo sapiens) (Q12809 whole entry, looked up): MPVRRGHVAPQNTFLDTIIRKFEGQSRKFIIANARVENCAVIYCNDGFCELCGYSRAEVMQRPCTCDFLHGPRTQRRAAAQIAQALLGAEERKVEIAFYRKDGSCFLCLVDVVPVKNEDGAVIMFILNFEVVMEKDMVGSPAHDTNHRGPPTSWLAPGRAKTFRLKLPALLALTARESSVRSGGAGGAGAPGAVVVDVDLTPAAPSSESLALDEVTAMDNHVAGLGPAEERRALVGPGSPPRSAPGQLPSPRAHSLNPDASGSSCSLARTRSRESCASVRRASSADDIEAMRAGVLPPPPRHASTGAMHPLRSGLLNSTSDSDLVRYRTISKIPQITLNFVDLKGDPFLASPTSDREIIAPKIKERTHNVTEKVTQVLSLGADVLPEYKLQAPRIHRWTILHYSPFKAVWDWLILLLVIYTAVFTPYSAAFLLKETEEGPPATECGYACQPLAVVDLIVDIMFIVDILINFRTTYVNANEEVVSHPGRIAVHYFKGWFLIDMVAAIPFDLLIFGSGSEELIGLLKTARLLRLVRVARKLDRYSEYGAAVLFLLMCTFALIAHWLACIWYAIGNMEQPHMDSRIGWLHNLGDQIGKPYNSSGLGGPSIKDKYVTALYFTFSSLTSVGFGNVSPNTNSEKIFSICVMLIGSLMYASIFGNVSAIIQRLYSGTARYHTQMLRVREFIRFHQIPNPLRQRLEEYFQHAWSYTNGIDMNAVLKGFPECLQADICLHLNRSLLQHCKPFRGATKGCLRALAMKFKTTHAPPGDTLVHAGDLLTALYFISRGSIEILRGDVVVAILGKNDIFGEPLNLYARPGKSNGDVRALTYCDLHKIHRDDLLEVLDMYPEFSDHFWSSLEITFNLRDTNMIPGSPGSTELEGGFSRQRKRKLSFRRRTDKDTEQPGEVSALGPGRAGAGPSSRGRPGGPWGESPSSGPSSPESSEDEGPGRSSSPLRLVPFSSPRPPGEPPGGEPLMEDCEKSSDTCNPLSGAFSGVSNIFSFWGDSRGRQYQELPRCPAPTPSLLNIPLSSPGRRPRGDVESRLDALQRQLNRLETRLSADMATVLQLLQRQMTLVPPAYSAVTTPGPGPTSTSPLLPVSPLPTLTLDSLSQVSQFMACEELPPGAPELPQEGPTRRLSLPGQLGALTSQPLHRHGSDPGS
Sequence of Cytochrome P450 2D6 (Homo sapiens) (P10635 whole entry, looked up): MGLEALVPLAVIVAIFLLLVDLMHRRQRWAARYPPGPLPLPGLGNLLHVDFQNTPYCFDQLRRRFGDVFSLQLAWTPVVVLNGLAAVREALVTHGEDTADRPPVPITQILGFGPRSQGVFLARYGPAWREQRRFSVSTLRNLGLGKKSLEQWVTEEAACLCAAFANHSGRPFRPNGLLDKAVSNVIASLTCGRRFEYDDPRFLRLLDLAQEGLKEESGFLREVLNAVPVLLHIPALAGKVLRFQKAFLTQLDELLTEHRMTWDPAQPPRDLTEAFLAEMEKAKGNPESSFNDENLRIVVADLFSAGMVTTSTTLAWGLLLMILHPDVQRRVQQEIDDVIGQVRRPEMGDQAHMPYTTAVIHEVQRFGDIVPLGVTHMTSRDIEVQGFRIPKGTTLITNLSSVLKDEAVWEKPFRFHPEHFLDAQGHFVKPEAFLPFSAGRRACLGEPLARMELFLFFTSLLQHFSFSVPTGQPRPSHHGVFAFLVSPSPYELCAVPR
Sequence of Cytochrome P450 2C9 (Homo sapiens) (P11712 whole entry, looked up): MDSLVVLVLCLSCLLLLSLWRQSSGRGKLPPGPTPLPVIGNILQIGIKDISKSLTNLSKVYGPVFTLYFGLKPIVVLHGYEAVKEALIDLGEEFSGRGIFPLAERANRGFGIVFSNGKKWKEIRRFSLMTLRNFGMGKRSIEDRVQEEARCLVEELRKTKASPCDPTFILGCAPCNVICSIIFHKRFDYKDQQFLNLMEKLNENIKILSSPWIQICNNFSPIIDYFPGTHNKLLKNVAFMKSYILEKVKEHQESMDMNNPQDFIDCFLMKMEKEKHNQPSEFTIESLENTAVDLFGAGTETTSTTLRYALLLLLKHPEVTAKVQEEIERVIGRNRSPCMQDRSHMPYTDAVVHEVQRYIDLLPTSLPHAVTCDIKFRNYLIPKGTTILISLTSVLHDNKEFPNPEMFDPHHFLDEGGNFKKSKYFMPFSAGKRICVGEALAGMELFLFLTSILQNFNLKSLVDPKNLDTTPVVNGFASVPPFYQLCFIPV
Sequence of Cytochrome P450 1A2 (Homo sapiens) (P05177 whole entry, looked up): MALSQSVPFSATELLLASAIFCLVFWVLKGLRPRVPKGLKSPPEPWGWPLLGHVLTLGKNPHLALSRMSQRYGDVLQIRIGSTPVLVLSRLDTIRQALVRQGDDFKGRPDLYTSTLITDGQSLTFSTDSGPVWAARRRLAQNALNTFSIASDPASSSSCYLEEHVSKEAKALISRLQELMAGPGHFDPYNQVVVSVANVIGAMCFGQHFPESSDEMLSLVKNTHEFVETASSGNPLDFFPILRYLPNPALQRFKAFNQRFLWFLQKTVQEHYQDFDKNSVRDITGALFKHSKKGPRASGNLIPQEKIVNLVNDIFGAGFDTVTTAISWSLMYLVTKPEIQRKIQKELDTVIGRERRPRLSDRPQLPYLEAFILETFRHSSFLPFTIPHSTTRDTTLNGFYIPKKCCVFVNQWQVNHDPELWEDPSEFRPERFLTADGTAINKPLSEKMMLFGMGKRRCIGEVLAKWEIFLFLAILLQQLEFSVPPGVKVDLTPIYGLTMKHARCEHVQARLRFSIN
Sequence of Cytochrome P450 3A4 (Homo sapiens) (P08684 whole entry, looked up): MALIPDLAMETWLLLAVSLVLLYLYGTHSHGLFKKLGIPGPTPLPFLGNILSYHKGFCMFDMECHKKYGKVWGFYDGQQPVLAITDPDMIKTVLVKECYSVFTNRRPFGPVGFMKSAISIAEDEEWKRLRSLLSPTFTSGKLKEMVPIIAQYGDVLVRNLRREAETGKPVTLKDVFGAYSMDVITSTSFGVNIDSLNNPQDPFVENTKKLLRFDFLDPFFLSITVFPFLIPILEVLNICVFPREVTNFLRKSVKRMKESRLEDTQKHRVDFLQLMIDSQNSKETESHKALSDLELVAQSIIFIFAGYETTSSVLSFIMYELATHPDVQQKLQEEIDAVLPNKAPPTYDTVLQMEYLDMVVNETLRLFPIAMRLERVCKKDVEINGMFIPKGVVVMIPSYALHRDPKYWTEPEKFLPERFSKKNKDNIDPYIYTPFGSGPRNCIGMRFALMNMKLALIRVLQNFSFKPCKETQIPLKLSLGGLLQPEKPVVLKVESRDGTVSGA
Sequence of Cytochrome P450 2C19 (Homo sapiens) (P33261 whole entry, looked up): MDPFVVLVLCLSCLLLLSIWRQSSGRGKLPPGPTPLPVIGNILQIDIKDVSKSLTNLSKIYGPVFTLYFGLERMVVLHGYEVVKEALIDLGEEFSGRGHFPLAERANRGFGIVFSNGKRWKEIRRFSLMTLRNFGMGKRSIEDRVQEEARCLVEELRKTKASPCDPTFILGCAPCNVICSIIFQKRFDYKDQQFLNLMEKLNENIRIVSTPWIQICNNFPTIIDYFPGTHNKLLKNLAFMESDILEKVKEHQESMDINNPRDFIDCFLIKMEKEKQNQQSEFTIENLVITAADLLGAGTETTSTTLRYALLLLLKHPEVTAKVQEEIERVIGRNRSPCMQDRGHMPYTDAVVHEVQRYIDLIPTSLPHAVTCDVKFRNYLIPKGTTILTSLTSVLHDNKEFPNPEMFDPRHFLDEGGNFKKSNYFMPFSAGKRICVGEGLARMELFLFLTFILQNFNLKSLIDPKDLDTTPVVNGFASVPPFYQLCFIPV

With `c1ccc2occc2c1`, the Potency in assay [1] was 31.7 µM (active); in assay [2] it was 35.6 µM (active). The Potency result in assay [3] and in assay [4] was “inactive” in each case.
For `CCOC(=O)C1=NN(c2ccc(Cl)cc2Cl)C(C)(C(=O)OCC)C1` (stereo not given), the Potency in assay [1] is 39.9 µM (active); in assay [2], 7.1 µM (active); in assay [3], 43.6 µM (active); in assay [4], 35.6 µM (active).
In the case of `CN1CCN(C)CC1`, the Potency entry in assay [1], in assay [2], in assay [3] and in assay [4] was “inactive” throughout.
Consider `O=C1OC2(c3ccccc31)c1ccc(O)c(Br)c1Oc1c2ccc(O)c1Br`, for which the Potency result in assay [1], in assay [5] and in assay [4] was “inactive” in each case. The values for the Potency in assay [2] and in assay [3] were 63.3 µM (active) and 34.7 µM (active), respectively.
For `O=[N+]([O-])c1ccc(CO)cc1`, the Potency entry in assay [1], in assay [2], in assay [3] and in assay [4] was “inactive” throughout.
On to `Cc1c(Cl)c(=O)oc2cc(O)ccc12`, for which the Potency result in assay [1], in assay [2], in assay [3] and in assay [4] was “inactive” each time. The Potency in assay [5] is 17.8 µM (active).
Regarding `Nc1c(Br)cc([N+](=O)[O-])cc1Br`, the Potency entry in assay [1], in assay [2], in assay [3] and in assay [4] was “inactive” throughout.
For the molecule `COCCC(=O)OC`, the Potency result in assay [1], in assay [2], in assay [3] and in assay [4] was “inactive” throughout.
For the molecule `O=C(c1ccccc1)c1ccc(Cl)cc1`, the Potency entry in assay [1], in assay [3] and in assay [4] was “inactive” in each case. The Potency is 15.9 µM (active) in assay [2] and 5.03 µM (active) in assay [5].
For `NCc1cccc(C2CCN(C(=O)c3ccc(C#Cc4ccccc4F)o3)CC2)c1`, the Potency in assay [1] is 20 µM (active); in assay [2] it was 0.071 µM (active); in assay [5] it was 71 µM (active); in assay [3], 11 µM (active); in assay [4] it was 5.64 µM (active).
As for `CCc1cccc(CC)c1`, the Potency result in assay [1], in assay [2], in assay [5], in assay [3] and in assay [4] was “inactive” throughout.
With `Cc1cc(C)c(O)c(C(C)(C)C)c1`, the Potency entry in assay [1], in assay [3] and in assay [4] was “inactive” each time. The Potency in assay [5] is 31.7 µM (active).
Take `CCSCC`: the Potency entry in assay [1], in assay [2], in assay [5], in assay [3] and in assay [4] was “inactive” each time.
For the molecule `N#Cc1nc(Cl)c(Cl)c(Cl)c1Cl`, the Potency result in assay [1], in assay [3] and in assay [4] was “inactive” in each case. In addition, the Potency in assay [2] was 79.6 µM (active).
Turning to `CC1(C)[C@H]2CC[C@]1(C)C(=O)C2`, the Potency result in assay [1], in assay [2], in assay [5], in assay [3] and in assay [4] was “inactive” in each case.
In the case of `CCN(CCC#N)c1ccc(N=Nc2ccc([N+](=O)[O-])cc2)cc1`, the Potency result in assay [1], in assay [2], in assay [3] and in assay [4] was “inactive” in each case.
Turning to `CSc1ccc(O)cc1C`, the Potency entry in assay [1] and in assay [3] was “inactive” each time.
`Cc1ccc2n[nH]nc2c1`: the Potency result in assay [1], in assay [2], in assay [3] and in assay [4] was “inactive” each time.
For the molecule `CN1CCN(c2ccccc2/C=C2\SCCN(c3ccc(Cl)c(Cl)c3)C2=O)CC1`, the Potency was 7.1 µM (active) in assay [1], 10 µM (active) in assay [2], 2.19 µM (active) in assay [3] and 3.99 µM (active) in assay [4].
Consider `CC(CC(C)(C)C)CC(C)(C)CC(C)(C)C` (stereo not given), for which the Potency result in assay [1], in assay [2], in assay [5], in assay [3] and in assay [4] was “inactive” throughout.
`CN[C@H]1CC[C@@H](c2ccc(Cl)c(Cl)c2)c2ccc(S(N)(=O)=O)cc21`: the Potency in assay [1] is 1.42 µM (active); in assay [2] it was 39.9 µM (active); in assay [3], 9.77 µM (active); in assay [4], 28.3 µM (active). Besides, the Potency entry in assay [5] was “inactive”.
In the case of `Oc1ccc(Cl)cc1C1CCCC1`, the Potency entry in assay [1], in assay [3] and in assay [4] was “inactive” each time. In assay [2], the Potency was 28.3 µM (active).
For the molecule `C=COCCCC`, the Potency result in assay [1], in assay [2], in assay [5], in assay [3] and in assay [4] was “inactive” each time.
Take `O=C(Cl)c1ccc(Cl)cc1Cl`: the Potency result in assay [1] and in assay [3] was “inactive” throughout.
As for `CC/C=C\C/C=C\C/C=C\CCCCCCCC(=O)OC`, the Potency in assay [6] is 56.4 µM (active); in assay [2] it was 28.3 µM (active); in assay [5], 63.3 µM (active); in assay [4], 20 µM (active). In assay [3], the Potency entry was “inactive”.
On to `NCc1ccco1`, for which the Potency entry in assay [2], in assay [3] and in assay [4] was “inactive” throughout.
